Compounds with a hit are over-represented: about 3.5% of the library has one in this group of screens.
BoNT-F LC inh – BoNT F light chain protease inhibition. AID 588497. actives 0.22% (n = 360,000). inhibition, % at 10 µM. Multiplex microsphere protease cleavage assay, flow cytometry; in the data active means inhibition above about 35%, passing the limit was not always enough; inconclusive means no clear call, values can overlap the other calls
BoNT-A LC inh2 – BoNT A light chain protease inhibition; multiplex microsphere protease substrate cleavage, flow cytometry; inhibition, % at 10 µM; actives 0.17% (n = 360,000); AID 588499
Anthrax LF prot – blocks Bacillus anthracis lethal factor protease. P15917. multiplex microsphere protease cleavage assay, LF. inhibition, % at 10 µM. actives 0.12% (n = 360,000). AID 588501
BJeLR viability – kills HRASV12-expressing BJeLR cells | actives 0.17% (n = 300,000) | AID 1554 | BJeLR (HRASV12) viability, CellTiter-Glo ATP luminescence, 48 h | inhibition, % (no concentration beside the values); in the data active means inhibition above about 50%; inconclusive means no clear call, values can overlap the other calls
Autofluor counter – flagged as autofluorescent in microsphere protease counterscreen | actives 3.1% (n = 360,000) | AID 624483 | compound autofluorescence counterscreen, microsphere flow cytometry; active compounds read high | fluorescence intensity (concentration not given with the values); in the data active means fluorescence intensity above about 16000; inconclusive means no clear call, values can overlap the other calls
Each line names hits and unclear results; the compound was inactive in the other large screens. Unless noted, no stated cut-off is given here; in the data, active means inhibition above about 30%; inconclusive means no clear call, values can overlap the other calls; inactive means below that.

CCOC(=O)n1c(=O)oc2cc(S(=O)(=O)N3CCCCC3)ccc21	Autofluor counter 23136
NC1=NC(=O)C(CC(=O)c2ccc(Cl)cc2)S1 (configuration not stated)	none
Cc1nn(CC(=O)O)c(C)c1C	Autofluor counter 21501
CC(/C=N/NC(=O)c1cc(C(C)C)[nH]n1)=C\c1ccccc1	none
Cc1noc(C)c1C(=O)N1CCCC(C)(C(=O)NS(=O)(=O)C2CC2)C1 (configuration not stated)	none (no result: BJeLR viability)
CCN(c1ccccc1)c1ncnc2c1cnn2-c1ccccc1	none
COc1ccccc1Cc1c(-c2ccc(C#N)cc2)nc2ccc(C)cn12	none (no result: BJeLR viability)
CC(=O)N1CCN(c2ccc(NC(=O)c3ccc4c(c3)OCCO4)cc2)CC1	none
C=C(C=O)C[C@@H]1C[C@H](O)C2OC3C[C@]4(C)OC5/C=C\CC6OC7C(CC=CCC6OC5CCCC4OC3CC2O1)OC1CC2OC3CC(=O)OC3C[C@@H](C)C[C@@]2(C)OC1C[C@@H]7C (some centres not stated)	BJeLR viability 95.2 (no result: BoNT-F LC inh, BoNT-A LC inh2, Anthrax LF prot, Autofluor counter)
Cc1c(OCc2nn[nH]n2)ccc2c(-c3ccccc3)cc(=O)oc12	none
O=C(NCc1cc(Cl)cc(Cl)c1)c1csc([C@@H]2C[C@H](O)[C@@H](CO)O2)n1	none (no result: BJeLR viability)
CCCCOC(=O)C1=C(C)Nc2ncnn2C1c1cc(OC)c(OC)cc1OC (configuration not stated)	Autofluor counter 23316
CCOc1cccc2cc(C(=O)NCc3cccnc3)c(=O)oc12	BoNT-A LC inh2 inconclusive, Autofluor counter 22159 (no result: BJeLR viability)
CCOc1ccccc1N(C)S(=O)(=O)c1ccc2[nH]cc(C(=O)N(CCOC)CCOC)c(=O)c2c1	none
Cc1cc(C)c(S(=O)(=O)N2CCN=C2c2ccccc2)cc1C	Autofluor counter 22172
O=C1CC(/C=C/c2ccncc2)=Nc2ccccc2N1	none
O=C(CN1C(=O)CSc2ccccc21)NC1CCCC1	none
O=C(NCCCN1CCC(Cc2ccccc2)CC1)C1CCN(S(=O)(=O)N2CCC3(CC2)OCCO3)CC1	none
CC(=O)N1CCN(c2ccccc2NC(=O)COc2ccc(Br)cc2)CC1	Autofluor counter 23694
O=C(COc1ccc(Cl)cc1)Nc1ccc2c(c1)nc1n2CCOC1	none
O=c1cc(C(F)(F)F)nc(-c2cccnc2)[nH]1	none
Brc1cccc(Cn2c(-c3cncs3)nc3ccccc32)c1	BoNT-A LC inh2 inconclusive, Autofluor counter 22203
O=[N+]([O-])c1c(Nc2cccc(O)c2)cc(Cl)c2nonc12	BJeLR viability 79.4
COc1ccc(-c2cc(C(=O)N3CCCc4ccccc43)no2)cc1OC	Autofluor counter 22113
CSc1nc2nccc(/C=C\c3ccccc3)n2n1	BoNT-A LC inh2 inconclusive, Autofluor counter 21761
COc1ccc(NC(=O)C2c3ccccc3OCC(=O)N2Cc2ccco2)cc1 (configuration not stated)	none (no result: BJeLR viability)
CC(C)C(c1nnnn1C1CCCC1)N1CCc2ccccc21 (configuration not stated)	Autofluor counter 17487 (no result: BJeLR viability)
O=C(NCc1ccc(F)cc1)c1cc2c(cc1Cl)N1CCCCCC1=NS2(=O)=O	none (no result: BJeLR viability)
CCNc1nc(Oc2ccc(C(=O)OC)cc2)nc(N(C)C)n1	none
S=c1[nH]nc(-c2ccccc2)n1C1C=CCCC1 (configuration not stated)	Autofluor counter 16741
Cc1ccc(NC2CC(=O)N(c3ccc(N4CCCCC4)cc3)C2=O)cc1 (configuration not stated)	none
COC(=O)c1ccc(OCC2c3cc(OC)c(OC)cc3CCN2C(=O)c2ccco2)cc1 (configuration not stated)	Autofluor counter 19776
CC(C)Cn1c(SCC(=O)c2ccc(Cl)s2)nnc1-c1ccco1	Autofluor counter 22317
Cc1cccc(C)c1C(=NCCN(C)C)c1ccccc1	BoNT-F LC inh inconclusive
Cc1cc(NC(=O)NC2(C(F)(F)F)Oc3ccc(Cl)cc3O2)no1 (configuration not stated)	Autofluor counter 16576
CCCCn1nnnc1C(c1ccccc1)N1CCN(c2ncc(C(F)(F)F)cc2Cl)CC1 (configuration not stated)	none (no result: BJeLR viability)
COc1ccccc1N(CC(=O)Nc1ccccc1C)S(C)(=O)=O	none
COc1cc(/C=C2/SC(=S)N(CC(=O)Nc3nc4ccccc4s3)C2=O)cc(OC)c1OC	BoNT-A LC inh2 40, Anthrax LF prot 42
CCOC(=O)CSc1nc2cc(C(=O)NCC3CCCO3)ccc2c(=O)n1Cc1ccco1 (configuration not stated)	Autofluor counter 22243
CC(C)OC(=O)CSc1nnc(Cc2ccccc2)n1C	Autofluor counter 16479
O=C(c1ccc(Cl)cc1)C1CCN(C(=O)N2CCOCC2)CC1	Autofluor counter 19889
CC(NC(=O)c1cccnc1)c1ccc2c(c1)OCO2 (configuration not stated)	BoNT-A LC inh2 inconclusive, Autofluor counter 16408
COC(=O)N(C)C[C@@H]1OCc2cn(nn2)CCCC(=O)N([C@@H](C)CO)C[C@H]1C	none (no result: BJeLR viability)
Fc1cccc(CN2CCN(c3ncccn3)CC2)c1	Autofluor counter 19248 (no result: BJeLR viability)
O=C(NNC(=O)C1CCC1)c1ccc(Br)cc1	none

Screening results as filed in PubChem.
